The results in this text go back to PubChem BioAssay (NCATS).

Calls of active or inactive are those of the source. The call rests on the fitted dose curve; in most records, active means well fitted activation curve with a large enough effect; inconclusive means small, poorly fitted or top-dose-only effect; inactive means flat fitted curve, though single readings scatter.

This assay is described as follows: Cellular Toxicity (caspase-3) N2a (AID 665).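 Further: compound exposure lasted 16 h at 37 °C before readout.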 The note with it: N2a cells, luminescence, normalized: DMSO 0%, 10 µM staurosporine 100%; series mostly up to 92.2 µM. An excerpt:
NIH Chemical Genomics Center [NCGC]
NIH Molecular Libraries Screening Centers Network [MLSCN]
National Institutes of Environmental Health Sciences [NIEHS]
National Toxicology Program [NTP]
We have developed a 1536-well cell-based assay for quantitative high throughput screening (qHTS) against a number of cell lines to determine in vitro caspase 3/7 activity of small molecules. This particular assay uses the N2a cell line which is derived from mouse neuroblastoma.
NCGC Assay Protocol Summary:
The Caspase-Glo 3/7 assay (Promega) is a homogeneous method to measure caspase-3 and caspase-7 activities in cultured cells. The quantitation of caspase 3/7 activity is based on the cleavage of a peptide-aminoluciferin substrate. After caspase cleaves the substrate the free aminoluciferin is liberated and serves as the substrate of luciferase, which generates the light. The luminescent signal is proportional to the amount of caspase 3/7 activity present.
Using the Caspase-Glo 3/7 assay, the amount of caspase 3/7 activity was measured in the N2a cells with complete culture medium following compound treatment for 16 hours. The assay was performed in opaque white 1536-well plates. In the screen, staurosporine and doxorubicin were used as positive controls. Library compounds were measured for their ability to cause the activation of caspase 3/7 in the cell line, as reflected by an increase in luminescence signal, in a concentration-dependent manner. Data were normalized to the controls for basal activity (DMSO only) and 100% stimulation (10 uM staurosporine). AC50 values were determined from concentration-response data modeled with the standard Hill equation.
qHTS protocol for caspase 3/7 assay in mouse N2a cell line
[Step] [Parameter] [Value] [Description]
1. Reagent; 5 uL; 1500 mouse N2a cells/well
2. Time; 5 hr; 37 °C incubation
4. Controls; 23 nL; doxorubicin 7 pM to 100 uM & staurosporine 1.4 pM to 20 uM
5. Time; 16 hr; 37 °C incubation
6. Reagent; 5 uL; Caspase-Glo 3/7 reagent
7. Time; 1 hr; Room Temperature
8. Detection; Luminescence; Viewlux plate reader
Keywords: caspase 3/7, apoptosis, mouse N2a cell line, luminescence, NTPHTS, NTPHTS_NCGC, NIEHS, EPA, DSSTox, MLSMR, MLSCN, NIH Roadmap, qHTS, NCGC
As for `CCCC(C)(COC(N)=O)COC(=O)NC(C)C` (stereo unspecified), the outcome was inactive. Take `c1ccc2c(c1)Nc1ccccc1S2`: the result was inactive. In the case of `Oc1ccc(Cl)cc1Cc1ccccc1` it was “inactive”; in that of `OCCOc1ccccc1`, “inactive”. In the case of `NCC(O)c1ccc(O)cc1` (stereo unspecified) it was “inactive”; in that of `Oc1cccc2cccnc12`, “inactive”.

Consider `Clc1ccc(COC(Cn2ccnc2)c2ccc(Cl)cc2Cl)cc1` (stereo unspecified), for which the compound was classed as inactive.

As to `N[C@@H](Cc1ccc(N(CCCl)CCCl)cc1)C(=O)O`, the compound was classed as inactive. As to `CNCC(O)c1ccc(O)cc1` (stereo unspecified), the compound was classed as inactive. In the case of `Oc1ccccc1-c1ccccc1` it was “inactive”; in that of `CCOP(=S)(OCC)Oc1cc(C)nc(C(C)C)n1`, “inactive”.
